This passage reports Potency and viability change, negative = cytotoxic results from PubChem BioAssay (Tox21).

Molecules are shown by their SMILES. Where “and” joins values, the source holds several entries; their conditions need not be identical. Equal entries are not always repeated. Inconclusive results are not listed. A call without a number means that no potency is given here. Calls of active or inactive are those of the source. The call rests on the fitted dose curve; in most records, active means well fitted cell-killing curve with a large enough effect in the repeat runs; inconclusive means weak or mixed curves; inactive means flat fitted curve, though single readings scatter.
Potency means the concentration at half of the fitted maximal effect.

A short description of this test: qHTS assay to identify small molecule antagonists of the TGF-beta/Smad signaling pathway - cell viability counter screen (AID 1346824). Further: nearly all actives have a fitted effect of over 50% in size. The settings on record: SBE-bla HEK293T viability, CellTiter-Glo luminescence; series mostly up to 76.8 µM. From the text:
U.S. Tox21 Program National Center for Advancing Translational Sciences [NCATS] NIH Chemical Genomics Center [NCGC] U.S. Environmental Protection Agency [EPA] National Institutes of Environmental Health Sciences [NIEHS] National Toxicology Program [NTP] U.S. Food and Drug Administration [FDA] Tox21 Assay Overview: Transforming growth factor beta (TGF-beta) superfamily consists of a large number of structurally related dimeric proteins that act as hormones or local mediators in regulating a wide range of biological functions. This superfamily includes TGF-betas themselves, the bone morphogenetic proteins (BMPs) and the activins. These ligands induce oligomerization of serine/threonine receptor kinases and phosphorylate the cytoplasmic signaling molecules of Smad protein family. CellSensor SBE-bla HEK 293T cell line (Life Technologies, Carlsbad, CA), responsive to TGF-beta was used to screen Tox21 10K compound library for identification of agonists/antagonists of the Smad signaling pathway. This cell line contains a beta-lactamase reporter gene under control of the Smad binding element (SBE) stably integrated into HEK 293T cells. Also cytotoxicity of the compounds was tested in parallel by measuring the cell viability using CellTiter-Glo assay system in the same wells.
Tox21 Assay Protocol Summary: SBE-bla HEK 293T cells were dispensed at 4,000/well in 5 uL of assay medium into black wall/clear-bottom 1536-well plates using a Multidrop Combi (ThermoFisher Scientific, Waltham, MA) dispenser. After the assay plates were incubated at 37 C and 5% CO2 for an overnight, 23 nL of compounds dissolved in DMSO, positive controls or DMSO only was transferred to the assay plate by a Pintool station (Kalypsys, San Diego, CA). Compound transfer was followed by the addition of 1 uL of 0.25 ng/mL TGF-beta1 or assay buffer using two separate tips of Flying Reagent Dispenser (FRD, Aurora Discovery, San Diego, CA). The assay plates were incubated at 37 C and 5% CO2 for 5 hr. One uL of LiveBLAzer B/G FRET substrate (Life Technologies) was added using a Flying Reagent Dispenser (FRD, Aurora Discovery, San Diego, CA) and the plates were incubated at room temperature for 2 hr. Fluorescence intensity (405 nm excitation, 460 nm and 530 nm emissions) was measured using an Envision plate reader (PerkinElmer, Shelton, CT). For cytotoxicity read, 4 uL of CellTiter-Glo reagent (Promega Corporation, Madison, WI) was added to each well of the assay plates using FRD. After 30 min incubation at room temperature, the luminescence intensity was measured using ViewLux plate reader (PerkinElmer).
For orientation: qHTS replaces the single test concentration by a dilution series.
`CC1(C)CC(=O)CC(C)(C)N1[O]`: the Potency entry is “inactive”.

As for `O=C(O)CCCOc1ccc(Cl)cc1Cl`, the Potency entry is “inactive”.

Regarding `CCN(C(C)=O)c1cccc(-c2ccnc3c(C#N)cnn23)c1`, the Potency entry is “inactive”.

On to `Cc1ncc(C[n+]2csc(CCO)c2C)c(N)n1`, for which the Potency result is “inactive”.

For `CC(O)CN1CCN(CC(=O)[O-])CCN(CC(=O)[O-])CCN(CC(=O)[O-])CC1.[Gd+3]` (stereo not given), the Potency entry was “inactive”.

On to `O=C(NC(=O)c1cc(F)c(F)cc1Cl)Nc1cc(F)ccc1N1CCC(C(=O)O)CC1`, for which the Potency entry is “inactive”.

Take `CCOc1cccc(C2(N3CCN(c4ccccc4)CC3)CCC(C)CC2)c1` (stereo not given): the Potency result is “inactive”.

On to `CCc1ccccc1N`, for which the Potency entry is “inactive”.

Consider `CC(C)c1ccc(NC(=O)N(C)C)cc1`, for which the Potency entry is “inactive”.

For `C[N+]1(CCF)[C@@H]2CC[C@H]1CC(OC(=O)C(O)(c1ccccc1)c1ccccc1)C2` (stereo not given in full), the Potency result was “inactive”.

Turning to `CC(C)(C)c1ccc(CCOc2ncnc3ccccc23)cc1`, the Potency result was “inactive”.

Take `OC[P+](CO)(CO)CO`: the Potency result is “inactive”.

Regarding `CCCCOC(=O)CCC(=O)OCCCC`, the Potency result is “inactive”.

As for `CCCC[P+](CC)(CCCC)CCCC` (tested in a mixture with another compound), the Potency result was “inactive”.

Take `CCCCC(CC)COC(=O)c1c(Br)c(Br)c(Br)c(Br)c1C(=O)OCC(CC)CCCC` (stereo not given): the Potency entry is “inactive”.

`CC(C)[C@@H](C(=O)O[C@@H](C#N)c1cccc(Oc2ccccc2)c1)c1ccc(Cl)cc1`: the Potency entry is “inactive”.

For the compound `CCOP(=O)(SC(C)CC)N1CCSC1=O` (stereo not given), the Potency entry is “inactive”.

As for `Cc1nc2ccccc2c(=O)n1-c1ccccc1Cl`, the Potency result is “inactive”.

Take `Cc1ccc(N)c(C)c1`: the Potency result is “inactive”.

As to `[Cl-].[Cl-].[Hg+2]`, the Potency was 24.4 µM (active) and 54.9 µM (active).

As for `CC(Cc1ccccc1)NCc1ccccc1Cl` (stereo not given), the Potency result was “inactive”.

With `CC(C)(C)N(NC(=O)c1ccc(Cl)cc1)C(=O)c1ccccc1`, the Potency entry is “inactive”.

In the case of `C=CCc1ccccc1O`, the Potency result is “inactive”.

As for `C[N+](C)(C)CC1CO1` (stereo not given), the Potency entry is “inactive”.

For `C1CCNCC1`, the Potency entry was “inactive”.

Consider `OCCSSCCO`, for which the Potency result is “inactive”.

As to `CCCCC#N`, the Potency result was “inactive”.

As for `CCOP(=O)(O)C(N)=O`, the Potency result was “inactive”.

Turning to `COCc1cnc(C2=NC(C)(C(C)C)C(=O)N2)c(C(=O)O)c1` (stereo not given), the Potency entry is “inactive”.

With `O=C(O)c1ccc(=O)[nH]c1`, the Potency result was “inactive”.

With `COc1cc(CC#N)cc(OC)c1OC`, the Potency entry was “inactive”.

Turning to `CCOC(=O)C1OC1(C)c1ccccc1` (stereo not given), the Potency result is “inactive”.

On to `O=C(O)c1cc(I)cc(I)c1I`, for which the Potency result was “inactive”.

For the compound `CCCCCCCCCCCCN=C(N)N`, the viability change, negative = cytotoxic was -21.8% [at 2.72 µM] (inactive).

Turning to `C[N+]1(CCC(C(N)=O)(c2ccccc2)c2ccccc2)CCCCC1`, the Potency entry is “inactive”.

Consider `CCCN(CCC)c1c([N+](=O)[O-])cc(C(C)C)cc1[N+](=O)[O-]`, for which the Potency result is “inactive”.

In the case of `FC(Cl)(Cl)C(F)(Cl)Cl`, the Potency entry is “inactive”.

In the case of `NCCc1cc(O)c(O)cc1O`, the Potency entry is “inactive”.

With `NP(N)(=O)NC(=O)c1ccc(F)cc1`, the Potency entry was “inactive”.

For `CCOP(=S)(OCC)Oc1ccc(S(C)=O)cc1` (stereo not given), the Potency entry was “inactive”.
